Data published in PubChem BioAssay (NCI).
Compounds without any hit were thinned out: in the full panel of roughly 83,000, 20% have a hit.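 Method: cells in 96-well plates; compound added at one concentration; 48 h incubation; percent growth measured; values under 10 scored active.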 Unmarked numbers belong to inactive results. Activity calls are given as the source filed them.

System: HL-60(TB) leukemia
Test: NCI-60 one-dose screen, 48 h (100 = growth as untreated, 0 = no growth, -100 = all killed)
Conditions: 10 µM unless noted

For `COc1ccc2[nH]cc(/C=N/Nc3ccnc4cc(Cl)ccc34)c2c1`, the growth was -56.1% (active).
With `COc1cc(/C=C2\C(=O)Nc3ccccc32)ccc1OCc1ccc(Cl)cc1` the growth was 113%.
With `CNC(=O)c1cc(N2CCc3cc(NC(=O)Nc4ccc(N5CCN(C)CC5)c(C(F)(F)F)c4)ccc32)ccn1` the growth was 79%.
In the case of `Cc1ccc(-c2nn(-c3ccccc3)cc2/C=C/C(=O)c2ccc(NC(=O)CCCCCCC(=O)NO)cc2)cc1`, the growth is reported as 109%.
Molecule `COc1ccc(NC(=O)c2sc3nc(-c4cnccn4)cc(-c4cccs4)c3c2N)cc1` has a growth of 56.2%.
With `O=C(Cn1cc(CN2C(=O)c3ccc([N+](=O)[O-])cc3C2=O)nn1)Nc1ccc(F)cc1Cl` the growth was 99.2%.
In the case of `O=C(CSc1nc2sc3c(c2c(=O)n1-c1ccc(Cl)cc1)CCCC3)NNC(=O)Nc1ccc(Cl)c(C(F)(F)F)c1`, the growth is reported as 6.38% (active).
In the case of `O=c1[nH][nH]c(-c2ccc(F)cc2)c1-c1nc2ccccc2s1`, the growth is reported as 103%.
`Clc1nc2ccccc2nc1-c1nnc(C2CCCCC2)o1` was tested, and the growth was 66.6%.
Work on `COC(=O)c1cccc(NC2=C(Cl)C(=O)C(C)=C(C)C2=O)c1` yielded a growth of 60.4%.
For `CCN1C(=S)N(CC)C2C1NN=C1SC(c3ccccc3)=CC(=O)N12` (stereo not given), the growth was 86.9%.
`O=S(=O)(Nc1cc(Cl)cc(Cl)c1)c1ccc(-c2cnc(C3CC3)o2)cc1` was tested, and the growth was 8.29% (active).
For `FC(F)(F)c1cc(Br)cc(-c2cc(-c3ccc4c(c3)OCCO4)[nH]n2)c1`, the growth was 6.8% (active).
For `Cc1cccc(/C=C/c2nn3c(-c4ccco4)nnc3s2)c1`, the growth was 86.2%.
With `CC(Nc1c(C#N)cnc2ccc(-c3cncc(O)c3)cc12)c1ccccc1` (stereo not given) the growth was 3.91% (active).
For `Fc1ccc(-c2cc3nc(C(Cl)Cl)nc(-c4ccc(F)cc4)n3n2)cc1`, the growth was -1.81% (active).
With `NC(N)=Nc1ccc(Oc2cccc(NC(N)=Nc3ccc(Cl)c(C(F)(F)F)c3)c2)cn1` the growth was 0.375% (active).
`O=C(O)c1ccc(-n2cc(CNc3cccc(Cl)c3)c(-c3ccc(F)cc3)n2)cc1` showed a growth of 105%.
For `CC1=C(C)C(=O)C(Nc2ccccc2)=C(Cl)C1=O`, the growth was 45.6%.
With `COc1ccc(-c2cc(-c3ccc(Cl)cc3)nc3nc(N)nn23)cc1` the growth was 72.2%.
Molecule `CCc1cc(OC(=O)N2CCN(CCC(C)(COC(C)(C)C)COC(C)(C)C)CC2)ccc1Nc1cc(-c2ccc(-n3cccn3)cc2)[nH]n1` has a growth of 66.5%.
In the case of `Clc1ccc2[nH]cc(-c3nn4cc(-c5ccncc5)nc4s3)c2c1`, the growth is reported as 89.8%.
With `COc1ccc(NS(=O)(=O)c2ccc(-c3cnc(C4CC4)o3)cc2)cc1Cl` the growth was 3.27% (active).
In the case of `O=C(NNc1nc2cc(F)c(F)cc2n2cccc12)c1ncccn1`, the growth is reported as 2.19% (active).
`CN1CCN(Cc2ccc(NC(=O)c3cncc(C#Cc4[nH]nc5ncncc45)c3)cc2C(F)(F)F)CC1` gave a growth of 21.5%.
With `Cn1cc(-c2nc(N)nnc2-c2c[nH]c3ccccc23)c2cc(Br)ccc21` the growth was -0.377% (active).
For `COc1cc(/C=C/C(=O)c2cc(OC)c(OC)c(OC)c2)ccc1OCc1ccc(F)cc1`, the growth was 9.93% (active).
For `O=C1Nc2ccccc2/C1=C/c1ccc(COCC2CO2)n1-c1ccc(O)cc1` (stereo not given), the growth was 103%.
`O=C1C(c2ccccc2)=C(N2CCc3ccccc32)OC1(Cl)Cl` was tested, and the growth was -14.6% (active).
Work on `Cn1cc(-c2cc3ncnc(Nc4ccc(CC(=O)Nc5nc(C(C)(C)C)cs5)cc4)c3s2)cn1` yielded a growth of 29.2%.
Molecule `CCc1cc(O)ccc1Nc1cc(-c2ccc(-n3cccn3)cc2)[nH]n1` has a growth of 58.6%.
In the case of `CS(=O)(=O)c1ccc(-c2nn(-c3ccccc3)cc2/C=N/NC(=O)c2ccncc2)cc1`, the growth is reported as 81.1%.
With `Cc1cc(Cl)cc(NS(=O)(=O)c2ccc(-c3cnc(C4CC4)o3)cc2)c1` the growth was -4.23% (active).
For `CCCCCCNC(=O)Oc1ccc(/C(=C(\C)c2ccc(OC)cc2)c2ccc(OCCN(C)C)cc2)cc1`, the growth was 56.3%.
`CCN1CCN(Cc2ccc(C(=O)Nc3ccc(C)c(Oc4ccc(-c5[nH]nc6ncnc(N)c56)cc4)c3)cc2C(F)(F)F)CC1` was tested, and the growth was 139%.
`OC1CCN(CCCOc2c3ccccc3nc3c2oc2ccccc23)CC1` was tested, and the growth was 6.8% (active).
Molecule `Cc1ccc(NC(=O)/C=C/c2ccc(OCCCOc3ccc4c(C)cc(=O)oc4c3)cc2)cc1` has a growth of 98.5%.
In the case of `CCC(=C(c1ccc(OCCN(C)C)cc1)c1ccc(OCCN(C)C)cc1)c1ccc(Cl)cc1`, the growth is reported as -59.5% (active).
With `O=C(c1ccc(O)cc1)C1[C@H](c2ccc(Cl)cc2)[C@@H](c2ccccc2)NC12C(=O)Nc1ccc(Cl)cc12` (stereo not given in full) the growth was 38.5%.
`Cc1cc(=O)oc2cc(OCCCOc3ccc(/C=C/C(=O)Nc4ccc(Br)cc4)cc3)ccc12` gave a growth of 95.8%.
For `C/C(=N\NC(=O)Nc1ccccc1)c1nnn(-c2ccc([N+](=O)[O-])cc2)c1C`, the growth was 98.9%.
Molecule `Cc1ccc(/C=C/c2nn3c(-c4ccco4)nnc3s2)cc1C` has a growth of 91.4%.
`O=C(CSc1nc2ccccc2c(=O)n1-c1ccccc1)Nc1cccc(C(=O)/C=C/c2ccccc2Cl)c1` showed a growth of 108%.
With `Cc1c(F)cc(C(N)=O)cc1NCC(=O)Nc1ccc([N+](=O)[O-])cc1` the growth was 132%.
For `CCN(CC)CCOc1ccc(C(=C(c2ccccc2)C2CCCC2)c2ccc(OCCN(CC)CC)cc2)cc1`, the growth was -40.9% (active).
Work on `Cc1nn(-c2ccccc2)c2ncnc(N/N=C/c3cccc(O)c3)c12` yielded a growth of 35.3%.
With `CC(=O)Oc1ccccc1C(=O)Nc1ccc(C(=O)/C=C/c2ccncc2)cc1` the growth was 7.33% (active).
For `O=C(CCl)Nc1ccc(NC(=O)c2cc(Cl)ccc2O)c(Cl)c1`, the growth was 49.3%.
Work on `N=c1c2cc(-c3ccccc3)oc2ncn1/N=C/c1ccccc1` yielded a growth of 58.8%.
With `Clc1ccc(Cc2nnc3sc(-c4cccnc4)nn23)cc1` the growth was 97.2%.
`CCOC(=O)Nc1cccc(-n2cnc3cc(-c4ccc(O)cc4)ccc32)c1` was tested, and the growth was 2.92% (active).
Work on `CCOC(=O)c1c(N)c(C#N)cn1-c1cc(OC)c(OC)c(OC)c1` yielded a growth of 96.1%.
With `Cc1ccc2c(n1)C(=O)C(Cl)=C(Nc1ccc(C(=O)OC(C)(C)C)cc1)C2=O` the growth was 4.87% [9.25 µM] (active).
Work on `CCOc1c(C#N)c(Nc2ccc(S(N)(=O)=O)cc2)c(C#N)c2nnc(C)n12` yielded a growth of 114%.
For `CN1CCN(Cc2ccc(NC(=O)c3cncc(C#Cc4cnn5cccnc45)c3)cc2C(F)(F)F)CC1`, the growth was -19% (active).
In the case of `O=C(CSc1nc2ccccc2c(=O)n1-c1ccccc1)Nc1ccc(-c2nc3ccc([N+](=O)[O-])cc3[nH]2)cc1`, the growth is reported as 89.3%.
In the case of `CN1CCN(c2ccc(Nc3nc(NCCCNS(=O)(=O)c4ccc(Cl)cc4)c4sccc4n3)cc2)CC1`, the growth is reported as -43.7% (active).
For `O=C(Nc1ccc(N2CCOCC2)cc1)Nc1ccc2c(ccn2C(=O)c2cccc(F)c2)c1`, the growth was 96.7%.
`Cc1ccc(-c2csc(N/N=C/c3cccs3)n2)cc1` gave a growth of 84.2%.
`Cc1ccsc1[C@H]1c2[nH]c3ccccc3c2C[C@H]2C(=O)N(CCCCCCC(=O)NO)CC(=O)N12` was tested, and the growth was 104%.
Work on `CNC(=O)Nc1ccc(Nc2cc(-c3ccc(-n4cccn4)cc3)[nH]n2)c(C)c1` yielded a growth of 92.7%.
With `COc1cc2c3c(cc4c5c(ccc4c3c1OC)OCO5)N(CCN(C)C)C2=O` the growth was -17.1% (active).
`O=C(CSc1nnc(-c2ccc(Cl)cc2)n1-c1ccccc1)Nc1ccc(Cl)cc1` showed a growth of 79.8%.
With `COc1cc(OC)cc(-c2cc(-c3c[nH]c4ccccc34)nc(-c3c[nH]c4ccccc34)c2C#N)c1` the growth was 102%.
With `Nc1nc(Nc2ccccc2SSc2ccccc2Nc2nc(N)nc(-c3ccc4ccccc4c3)n2)nc(-c2ccc3ccccc3c2)n1` the growth was 112%.
For `O=C(c1ccc(O)cc1)[C@@H]1[C@@H]2CCCN2[C@@]2(C(=O)N(C(=O)c3ccc(F)cc3)c3ccccc32)[C@H]1c1ccc(F)cc1`, the growth was 78.6%.
Work on `O=C1Nc2ccccc2/C1=N\c1nnc(-c2ccccc2)o1` yielded a growth of 99.6%.
In the case of `C#CC(=O)N(c1ccc(OC)cc1OC)C(C(=O)NCC(=O)OCC)c1cccs1` (stereo not given), the growth is reported as -51.2% (active).
`O=C(CCN1C(=O)/C(=C/c2ccccc2F)SC1=S)N1CCOCC1` showed a growth of 82.7%.
For `O=S(=O)(Oc1ccc(-c2cn3ccoc3n2)cc1)c1cccc(C(F)(F)F)c1`, the growth was 105%.
With `Cn1cc(-c2nnc(N)nc2-c2c[nH]c3ccc(F)cc23)c2cc(F)ccc21` the growth was 61.7%.
`O=C(CSc1nc2ccccc2c(=O)n1-c1ccc(Cl)c(Cl)c1)Nc1ccc(S(=O)(=O)Nc2ccc(Cl)nn2)cc1` gave a growth of 106%.
Work on `C=CCSc1ccc2c(c1)C(N1CCNCC1)=Nc1ccccc1O2` yielded a growth of 25.6% [8.25 µM].
With `CCO/C=N/C1=C(C#N)C(c2ccc(F)cc2)c2sc3c(CC)cccc3c2O1` (stereo not given) the growth was -19.1% (active).
For `COc1cc(/C=C2/C(=O)Nc3ccc(Cl)cc32)ccc1OCc1ccc(Cl)cc1`, the growth was 102%.
In the case of `O=C(Nc1nc2ccc([N+](=O)[O-])cc2s1)Nc1ccccc1Br`, the growth is reported as 37.1%.
With `O=C1CCCC2=C1C(c1c[nH]c3ccc(Br)cc13)Cc1cc(Br)ccc1N2` (stereo not given) the growth was 12.9%.
With `COc1ccc(Cn2cc3c(c2-c2ccccc2)CCCc2cnoc2-3)cc1` the growth was 6.55% (active).
`Cn1ncc2ncc(-c3ccc4ncc(C#N)c(N5CCc6cc(F)c(Cl)cc65)c4c3)cc21` was tested, and the growth was 26.7%.
`COc1ccc(-c2csc(N/N=C/c3c(-c4ccc(S(C)(=O)=O)cc4)nc4ccccn34)n2)cc1` was tested, and the growth was 103%.
